One assay relates to C33A. Briefly: Primary qHTS to identify gynecologic anti-cancer compounds using libraries of approved drugs and bioactive compounds (AID 1345084). For activity change, negative = cytotoxicity: % is set by controls: 0 for no effect and ±100 for the full control effect. Note: nearly all actives have a fitted effect of over 55% in size. Note: potency is the fitted concentration of half-maximal effect. The following applies: Gynecologic cancer cell panel viability, ATPlite luminescence, 48 h; series mostly up to 57.5 µM. The method in brief: (§1)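 Five-concentration response, 48 h; readout is ATP-driven luciferase luminescence.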
A general note: In qHTS, concentration-response curves come from the screen itself.

Another assay concerns CAOV3. Described as above. As to conditions: Gynecologic cancer cell panel viability, ATPlite luminescence, 48 h; series mostly up to 57.5 µM. In short, it runs like this:
as §1

For another assay, the system named is CASKI. The description is as above. As to conditions: Gynecologic cancer cell panel viability, ATPlite luminescence, 48 h; series mostly up to 57.5 µM. The method in brief: as §1
A general note: ATP-based viability assays read luminescence as a measure of living cells.

The subject of another assay is Es-2. The assay is described as above. The following applies: Gynecologic cancer cell panel viability, ATPlite luminescence, 48 h; series mostly up to 57.5 µM. The method in brief:
as §1

The subject of another assay is HeLa. The assay is described as above. The following applies: Gynecologic cancer cell panel viability, ATPlite luminescence, 48 h; series mostly up to 57.5 µM. The method in brief:
as §1

The subject of a further assay is Hek293T. Described as above. As to conditions: Gynecologic cancer cell panel viability, ATPlite luminescence, 48 h, control line for the selectivity index; series mostly up to 57.5 µM. The method in brief:
as §1

A further assay concerns JEG-3. The assay is described as above. The following applies: Gynecologic cancer cell panel viability, ATPlite luminescence, 48 h; series mostly up to 57.5 µM. The method in brief: as §1
For a further assay, the system named is OV90. Described as above. The following applies: Gynecologic cancer cell panel viability, ATPlite luminescence, 48 h; series mostly up to 57.5 µM. The method in brief: as §1
Another assay relates to PA-1. Described as above. The following applies: Gynecologic cancer cell panel viability, ATPlite luminescence, 48 h; series mostly up to 57.5 µM. In short, it runs like this:
as §1

The next assay has as its system SKOV3. The assay is described as above. As to conditions: Gynecologic cancer cell panel viability, ATPlite luminescence, 48 h; series mostly up to 57.5 µM. In short, it runs like this: as §1
The test system of another assay is Tov-21-G. The description is as above. As to conditions: Gynecologic cancer cell panel viability, ATPlite luminescence, 48 h; series mostly up to 57.5 µM. In short, it runs like this: as §1
Another assay has as its system Tov112D. The assay is described as above. The following applies: Gynecologic cancer cell panel viability, ATPlite luminescence, 48 h; series mostly up to 57.5 µM. The method in brief: as §1
A short description of assay [1]: qHTS assay for small molecule activators of the human pregnane X receptor (PXR) signaling pathway (AID 720659; call rule not given here; note: 0% is about no effect).
Assay [2] is described as follows: Drug repurposing screens with cells derived from glioblastoma tumor samples (AID 1345199). For activity, negative = cell killing: % is set by controls: 0 for no effect and ±100 for the full control effect. Note: nearly all actives have a fitted effect of over 40% in size. Note: potency is the fitted concentration of half-maximal effect. The following applies: GBM patient neurospheres viability, ATP luminescence, 48 h. The method in brief:
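Four patient lines of CD133+ GBM neurospheres were screened at several concentrations; hits were retested in those lines plus three slower-growing GBM lines, using 48-hour treatment and ATP-based viability.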

This is an account of results in PubChem BioAssay (NCATS).

Values without a mark were called inactive. Records with an inconclusive call do not appear. Activity calls are given as the source filed them. Unless noted, calls come from the whole dose curve; as a rule, active = well fitted curve in the direction sought with a large enough effect; inconclusive = small, poorly fitted or top-dose-only effect, or another doubt; inactive = no such curve, though single readings can be large; an effect the other way counts as inactive or inconclusive.

With `C=C1[C@@H]2CC[C@@]3(C)[C@H](c4ccoc4)OC(=O)C[C@]13O[C@H]1CC(=O)C(C)(C)[C@H](C(OC(C)=O)C(=O)OC)[C@]12C` (some centres undefined), the Potency entry in the assay on C33A, with CAOV3, with CASKI, in the assay on Es-2, with HeLa and in the assay on Hek293T was “inactive” each time. Also, the Potency entry in the assay with JEG-3, in the assay with OV90, in the assay on PA-1, with SKOV3, in the assay on Tov-21-G and with Tov112D was “inactive” throughout.
Regarding `Cc1cccc(NC(=O)N[C@@H]2N=C(c3ccccc3)c3ccccc3N(C)C2=O)c1`, the Potency result with C33A, in the assay on CAOV3, in the assay on CASKI, with Es-2, with HeLa and in the assay on Hek293T was “inactive” throughout. The Potency entry in the assay with JEG-3, in the assay with OV90, in the assay on PA-1, in the assay on Tov-21-G and with Tov112D was “inactive” throughout.
For `C[C@]12CC[C@H]3[C@@H]([C@H](O)CC4=CC(=O)CC[C@@]43C)[C@@H]1CC[C@@H]2O`, the Potency result in the assay on C33A, in the assay on CAOV3, in the assay with CASKI, in the assay on Es-2, in the assay with HeLa and in the assay with Hek293T was “inactive” in each case. Also, the Potency result in the assay on JEG-3, in the assay on OV90, with PA-1, in the assay on SKOV3, in the assay on Tov-21-G and in the assay with Tov112D was “inactive” in each case.
Take `CC(C)(O)[C@H]1O[C@H]2CC[C@@]3(C)[C@@](O)(CC[C@H]4Cc5c([nH]c6ccccc56)[C@@]43C)C2=CC1=O`: the Potency result in the assay with C33A, with CAOV3, in the assay on CASKI, in the assay on Es-2, with HeLa and in the assay on Hek293T was “inactive” each time. The Potency result with JEG-3, in the assay on OV90, with PA-1, with SKOV3, in the assay on Tov-21-G and in the assay with Tov112D was “inactive” in each case.
For the compound `Cc1c(Cl)cccc1S(=O)(=O)Nc1nc(CC(=O)N2CCN(C)CC2)cs1`, the Potency entry with C33A, with CAOV3, with CASKI, in the assay on Es-2, with HeLa and in the assay with Hek293T was “inactive” throughout. The Potency entry with JEG-3, with OV90, in the assay with PA-1, with Tov-21-G and with Tov112D was “inactive” in each case.
For `CC[C@H]1CN2CC[C@H]1C[C@@H]2[C@@H](O)c1ccnc2ccc(OC)cc12`, the Potency result in the assay on C33A, in the assay on CAOV3, in the assay on CASKI, in the assay on Es-2, in the assay with HeLa and with Hek293T was “inactive” each time. The Potency result with JEG-3, in the assay with OV90, with SKOV3, with Tov-21-G and in the assay on Tov112D was “inactive” each time.
For the compound `CC(C)[C@@H](CN1CC[C@@](C)(c2cccc(O)c2)[C@@H](C)C1)NC(=O)[C@H]1Cc2ccc(O)cc2CN1`, the Potency entry in the assay on C33A, in the assay with CAOV3, in the assay with CASKI, in the assay with Es-2, with HeLa and in the assay on Hek293T was “inactive” throughout. In addition, the Potency entry with JEG-3, in the assay with OV90, in the assay on PA-1, in the assay on Tov-21-G and in the assay with Tov112D was “inactive” each time.
As to `COC1=CC(=O)O[C@@H](/C=C/c2ccccc2)C1`, the Potency entry in the assay on C33A, with CAOV3, with CASKI, in the assay with Es-2, in the assay on HeLa and with Hek293T was “inactive” in each case. Moreover, the Potency entry in the assay with JEG-3, with PA-1, in the assay with SKOV3, in the assay on Tov-21-G and in the assay with Tov112D was “inactive” each time. In assay [1], the call was inactive.
`O=C(O)c1ccnc2cc(C(OCCN3CCCCC3)c3ccccc3Cl)[nH]c12` (centres undefined): the Potency result with C33A, in the assay on CAOV3, in the assay with CASKI, in the assay on Es-2, in the assay with HeLa and in the assay with Hek293T was “inactive” in each case. Further, the Potency result with JEG-3, in the assay on OV90, in the assay on PA-1, in the assay on Tov-21-G and in the assay on Tov112D was “inactive” in each case.
Turning to `Cc1cc(C(=O)CN2CCCC2)c(C)n1-c1ccc(F)cc1`, the Potency result in the assay with C33A, with CAOV3, with CASKI, in the assay with Es-2, in the assay with HeLa and in the assay with Hek293T was “inactive” throughout. The Potency entry in the assay on JEG-3, in the assay on OV90, in the assay on PA-1, with Tov-21-G and with Tov112D was “inactive” each time.
Take `N#CC(C#N)=Cc1cc(O)c(O)c(O)c1`: the activity, negative = cell killing in assay [2] (at 45.9 µM (top of the series), tumour line B) was -27.1%. For the same compound, the Potency in assay [2] (tumour line D) is 12600 nM (active).
Turning to `COC1CC(OC2CCC3(C=O)C(CCC4C3CCC3(C)C(C5=CC(=O)OC5)CCC43O)C2)OC(C)C1OC1OC(CO)C(O)C(O)C1O` (centres undefined), the Potency is 158 nM (active) in the assay with C33A; 631 nM (active) in the assay on CAOV3; 1120 nM (active) in the assay with CASKI; 355 nM (active) with Es-2; 282 nM (active) in the assay on HeLa; 398 nM (active) in the assay with Hek293T. Moreover, the Potency is 891 nM (active) with OV90; 501 nM (active) in the assay with PA-1; 355 nM (active) in the assay with SKOV3; 199 nM (active) in the assay on Tov-21-G; 100 nM (active) with Tov112D.
`CN1C(=O)N(c2ccc(C#N)c(C(F)(F)F)c2)C(=O)[C@]1(CO)c1ccccc1`: the Potency entry in the assay on C33A, in the assay with CAOV3, with CASKI, in the assay with HeLa, with Hek293T and in the assay with JEG-3 was “inactive” throughout. The Potency result in the assay with OV90, in the assay on PA-1, in the assay on SKOV3, with Tov-21-G and in the assay with Tov112D was “inactive” in each case.
For `COC1CC(OC2CCC3(C)C(CCC4C3CCC3(C)C(C5=CC(=O)OC5)C(OC(C)=O)CC43O)C2)OC(C)C1OC1OC(CO)C(O)C(O)C1O` (centres undefined), the Potency is 3160 nM (active) in the assay with C33A; 2820 nM (active) in the assay with HeLa; 3160 nM (active) in the assay on Hek293T; 1260 nM (active) in the assay on Tov-21-G; 891 nM (active) with Tov112D.
Take `C=CC(C)(O)CC/C=C(\C)C(=O)O[C@H]1[C@H](O)[C@@H](CO)O[C@@H](OC(=O)[C@]23CCC(C)(C)CC2C2=CCC4[C@@]5(C)CC[C@H](O[C@@H]6O[C@H](CO[C@@H]7OC[C@H](O)[C@H](O)[C@H]7O[C@@H]7OC[C@@H](O)[C@H](O)[C@H]7O)[C@@H](O)[C@H](O)[C@H]6O)C(C)(C)C5CC[C@@]4(C)[C@]2(C)CC3)[C@@H]1OC1OC(C)C(O[C@@H]2OC[C@@H](O)[C@H](O[C@@H]3OC[C@@H](O)[C@H](O)[C@H]3O)[C@H]2O)C(O)C1O` (some centres undefined): the activity change, negative = cytotoxicity in the assay on C33A is 2.58% [at 6.55 µM]; with CASKI, -11.5% [at 6.55 µM]; in the assay on Es-2 it was 0.692% [at 6.55 µM]; in the assay on HeLa, 7.46% [at 6.55 µM]; in the assay with Hek293T, 2.18% [at 6.55 µM]; with JEG-3, -17.2% [at 6.55 µM]. Further, the activity change, negative = cytotoxicity in the assay with OV90 is -3.63% [at 6.55 µM]; in the assay on PA-1, 3.75% [at 6.55 µM]; in the assay with SKOV3 it was 0% [at 6.55 µM]; in the assay on Tov-21-G it was 5.83% [at 6.55 µM]; in the assay on Tov112D it was 1.17% [at 6.55 µM].
